Measurements: the supplement of paper PMC10681739

Target: T1, ETS1 (UniProt P14921)
T1 sequence: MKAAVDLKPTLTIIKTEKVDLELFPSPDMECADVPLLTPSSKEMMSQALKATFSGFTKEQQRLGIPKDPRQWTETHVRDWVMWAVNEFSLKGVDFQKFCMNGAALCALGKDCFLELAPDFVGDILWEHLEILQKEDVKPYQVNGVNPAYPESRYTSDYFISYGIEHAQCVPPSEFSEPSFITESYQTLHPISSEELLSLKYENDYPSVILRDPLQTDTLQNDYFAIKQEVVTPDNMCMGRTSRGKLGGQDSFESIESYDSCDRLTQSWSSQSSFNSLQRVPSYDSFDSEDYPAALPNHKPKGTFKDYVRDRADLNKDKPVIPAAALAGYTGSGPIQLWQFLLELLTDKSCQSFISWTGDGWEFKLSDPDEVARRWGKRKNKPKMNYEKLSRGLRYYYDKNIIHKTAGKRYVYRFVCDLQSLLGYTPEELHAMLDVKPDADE
Experiment: ETS1 binding intensity (PBM fluorescence) in presence of RUNX1, normalised to ETS1-only experiment (arbitrary fluorescence units); higher = stronger binding
Details: ETS1 concentration 1 nM; RUNX1 concentration 25 nM

Row | Sequence | ETS1 binding intensity
1 | AGCTCAATTTCCTGGCGTGTAACATGGCCACAAGGG | 595
2 | ACAGGCTGTCTGCTTCCGTCAGCGGTTATTCCCTTG | 602
3 | GCTATCCCCGCCCCTTCCTGTGGGCTGGCGCCCGAT | 489
4 | GTGGGGGTGACAGGATGCGGGTAGAGGGCTCAGCCA | 2770
5 | GGTCCGGATGTATAAAGCGCGGCCCCCTGCGGGGAG | 1020
6 | ATTAAAGACTTCCGTGCAAGACCACAGCTGCCTGAC | 513
7 | TGCTTCCCTTCCGTTCCGACAGCGAAAACCGCTGCC | 783
8 | GCGCTTCCTGCCAGCTTGGAGGATAACCGCCTACCG | 513
9 | AAACCCCAAACAGGAAGTGGTAAAGCAACCTGCATC | 16400
10 | TGCAGTCTCAACTTCCTGCGGTCAAGTGATCCTTCA | 1410
11 | AAAACCTTGTTGAAAGGATGTGGCTTAGCGAGAGGT | 1820
12 | TGAGGGCATAGGAAGTGATGGCCGCAAGGGGATGCC | 2390
13 | AGGGTTACAATTTCCGTAAACCACAGAAGCAGCAGA | 979
14 | ATCACAAGCAGAGGATGTGGTTAGTGTTTCGTTCCA | 5580
15 | GTTGTGCTCTTTCCTGCTTCCCGCAGTTTTTTAGTT | 921
16 | AAATCACATACCCGGAAACCACATGCACAGAAGTGG | 3060
17 | GTATCACTTCCTGTTTTCCTCTGTGGCTTACTGCTG | 3330
18 | CGAGTCAGGAAATCACAGCTCTGCGGGTGGGCTCCT | 623
19 | GGAGCGGCGGAAGGGAGCTTGCGGCGGGAGGCTGAA | 485
20 | CTCCATCTGCCCGGAAAACCGCAGCCGCCCCAACCT | 3690

Row | Sequence | ETS1 binding intensity
21 | GACGGGAGCACCGGAAGCGGTCTTTCCCCGAGCGGA | 12500
22 | CGTACGCGCACTTCCGGTCTTTGTGGCTTGCAGCTC | 34400
23 | GTAAGTAGGCCAGGAAGTGGTCACTGCAGCATGTGA | 4960
24 | GTTCAGCGGACGGCTTCCTGCGGCTTGCTGGGGCCG | 462
25 | CTCACTCATCTGACTTCCTGCGGTTTACGACAACAG | 1970
26 | GGCGGCCTCAACTTCCGCGGTGGGACTCCGGAGCAG | 445
27 | AGCCCGGCTTCCGGCGCGTGCCGCTGCGGCTGCAGG | 1030
28 | CCCCTCTCTCCCACTTCCTGTGGTCTCAGTCTTTGT | 4840
29 | TGGGGTTTCCTGGGGAGAAACTTAGCCCTACCACAC | 485
30 | CACTTCCTATCGCTACATAACAAATTACCACAGACT | 642
31 | CTCTGAACTTCCTCTCTTTTAACCACAACTTACTAC | 1420
32 | GGGGAAGAGGGGAGGATGTCTGAGGTTTTAATTGTA | 689
33 | CTTCCCTTGCCCCGGAAAAGGGCGGTAAGAGGGAGC | 1160
34 | CAGCGGCCGTCGCGGGAAGTGCGGTCGCCGCGGCCA | 1120
35 | CTGAGCAAAAGGAGGAAGCTGTGGTCTGTGTACCCA | 1800
36 | TGGTGGCTATTTCCTCTCCCGCTGTGGTCCCTGGAG | 535
37 | ATCAGAGCGGAAATCTCAGTCTTGTGTGGGGACCTG | 1820
38 | GAAGTCACATCCTGTCTGTTGCGGCAGGGCACAGAG | 1520
39 | GTGAACTTCCTCCCCCACTGCCTATTTTTACCGCAG | 596
40 | TCCCCACACTTCCGGCCCCGCCCGCACAGCCGCACC | 4360
